# According to ChEMBL document CHEMBL3433997, “St. Jude Leishmania screening dataset” (2016):
# Experiments:
# Format in all cases: functional
# [1] = target: Solute carrier family 2, facilitated glucose transporter member 1 (Homo sapiens) (UniProt P11166); assay: ST_JUDE_LEISH: Cytotoxicity at 2uM final concentration against transgenic Leishmania Mexicana promastigotes LmGLUT1 that are glucose transport deficient and complemented with the human glucose transporter GLUT1. Activity is measured by DNA content using SYBR green in vitro
# Chain of Solute carrier family 2, facilitated glucose transporter member 1 (Homo sapiens) (P11166 whole entry): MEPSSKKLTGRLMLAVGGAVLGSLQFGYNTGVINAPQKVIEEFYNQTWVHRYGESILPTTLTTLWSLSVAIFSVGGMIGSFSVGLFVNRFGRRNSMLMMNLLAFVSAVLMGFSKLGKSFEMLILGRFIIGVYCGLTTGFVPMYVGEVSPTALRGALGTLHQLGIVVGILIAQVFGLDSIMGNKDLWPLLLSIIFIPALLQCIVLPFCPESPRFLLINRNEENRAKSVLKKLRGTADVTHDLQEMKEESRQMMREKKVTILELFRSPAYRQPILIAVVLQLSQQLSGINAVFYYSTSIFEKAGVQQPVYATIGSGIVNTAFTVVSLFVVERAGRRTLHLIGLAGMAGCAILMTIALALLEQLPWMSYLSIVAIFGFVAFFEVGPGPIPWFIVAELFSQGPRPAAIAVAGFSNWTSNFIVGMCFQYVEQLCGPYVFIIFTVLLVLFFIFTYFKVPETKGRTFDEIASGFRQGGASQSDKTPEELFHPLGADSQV
# [2] = target: Hexose transporter 1 (Plasmodium falciparum) (UniProt O97467); assay: ST_JUDE_LEISH: Cytotoxicity at 2uM final concentration against transgenic Leishmania Mexicana promastigotes LmPfHT that are glucose transport deficient and complemented with the Plasmodium falciparum hexose transporter. Activity is measured by DNA content using SYBR green in vitro
# [3] = target: Glucose transporter (Leishmania mexicana) (UniProt O61059); assay: ST_JUDE_LEISH: Cytotoxicity at 2uM final concentration against transgenic Leishmania Mexicana promastigotes LmGT2 that are glucose transport deficient and complemented with the L. Mexicana glucose transporter 2. Activity is measured by DNA content using SYBR green in vitro
SMILES,inhibition [1] [%],inhibition [2] [%],inhibition [3] [%]
COc1cccc(NC(=O)CSc2nc(-c3ccccc3Cl)ns2)c1,5.33,4.86,6.13
CCCCCCN(CCCCCC)CC(O)c1c(OC)ccc2ccccc12 (configuration not stated),3.35,5.37,5.56
CCNc1cc(C(=O)N[C@@H](Cc2ccccc2)[C@H](O)CN[C@@H]2CCc3ccccc32)cc(N2CCCC2=O)c1,10.5,2.63,2.15
CC(C)(C)C(=O)Nc1ccc(C(=O)Nc2cccc(-c3nc4ccccc4[nH]3)c2)cc1,1.87,0.85,-0.79
Cc1cccc2nc(O)c([N+](=O)[O-])c(O)c12,2.09,1.72,2.14
COc1ccccc1C1CCN(C2CCC(NC(=O)/C=C/c3cc(C(F)(F)F)cc(C(F)(F)F)c3)CC2)CC1 (configuration not stated),-3.08,-0.91,-2.77
CCc1ccc(CN(Cc2ccc(C)cc2)Cc2ccc(NC(C)=O)cc2)cc1,2.72,3.95,2.91
CC(C)(C)OC(=O)NCc1ccc(Nc2nnc(-c3cccc(C(=O)NCCC(c4ccccc4)c4ccccc4)c3)o2)cc1,8.74,10.6,7.8
COc1cccc(Nc2c(C(N)=O)cnc3ccc(-c4ccc([S+](C)[O-])cc4)cc23)c1 (configuration not stated),2.64,4.5,0.66
CN1CCC(C(=O)N(Cc2ccc(-c3ccc(CNCCc4ccc(S(C)(=O)=O)cc4)cn3)cc2)Cc2ccc3c(c2)OCO3)CC1,2.03,0.87,3.77
CCNc1cc(C(=O)N[C@@H](Cc2ccccc2)[C@H](O)CNCc2cc(C#N)ccc2OC)cc(N2CCCC2=O)c1,9.4,9.23,9.67
O=S(=O)(c1cccc(Cl)c1F)N(CCC(O)(C(F)(F)F)C(F)(F)F)Cc1cccc(O)c1,5.8,-1.78,-0.05
Nc1nccc2ccc(-c3ccnc(NCc4cccnc4)n3)cc12,9.29,7.15,11.2
COC(=O)c1cccc(CNCc2ccc(-c3ccc(-c4nc5cc(C(F)(F)F)ccc5[nH]4)cc3)cc2)c1,3.94,1.94,2.35
CCNc1cc(C(=O)N[C@@H](Cc2ccccc2)[C@H](O)CN[C@@H](C)c2ccccc2)cc(N2CCCC2=O)c1,1.35,0.55,1.24
O=C(Nc1ccccc1F)NC1CCN(c2ccnc(Nc3ccc(F)cc3)n2)C1 (configuration not stated),0.46,0.72,0.81
CC(C)(C)c1ccc(-c2cc3c(ccc4nc(N)nc(N)c43)[nH]2)cc1,1.02,1.64,-0.3

SMILES,inhibition [1] [%],inhibition [2] [%],inhibition [3] [%]
Cc1cc(N[C@@H](Cc2ccccc2)C(=O)NCc2cccs2)nc(NCCc2ccc(F)cc2)n1,8.62,8.93,4.14
CCn1ccc2c(N3CCCS3(=O)=O)cc(C(=O)N[C@@H](Cc3ccccc3)[C@H](O)CNC3CCCCC3)cc21,-0.74,1.64,5.33
O=C(/C=C/c1ccc(Cl)cc1Cl)NCCCCCN1CCC(c2c[nH]c3ccccc23)CC1,-2.21,0.6,1.57
CC(C)(C)C1CCC(C(=O)c2ccc3ccccc3c2O)CC1 (configuration not stated),1.28,-0.87,0.57
CC(C)CCNCc1c(O)ccc2ccccc12,-2.54,-0.86,3.37
Cc1cccc2nc(-c3ccc(-c4ccc(CNCCNC(=O)c5ccnn5C)cc4)s3)[nH]c12,9.45,9.43,8.36
Oc1ccc(CCNCCCCCCNCCc2ccc(Cl)c3ccccc23)cc1O,-0.26,-2.07,-2.9
Cc1cccc2nc(-c3cccc(-c4cccc(CNCC5CCCO5)c4)c3)[nH]c12 (configuration not stated),1.16,0.17,1.17
COc1ccc(C=NN=c2cc(C)[nH]c3c(C)cccc23)c2ccccc12,1.53,1.31,5.67
CC1(C)C2C=C(CN3CCC(NC(=O)Nc4ccc(Cl)c(Cl)c4)CC3)C1CC2 (configuration not stated),8.89,7.57,7.92
Cc1cc(NC(=O)NCCN2CCC(NS(=O)(=O)c3ccccc3F)CC2)c2ccccc2n1,1.57,2.12,0.24
CC(C)CCNc1nc2ccccc2nc1Nc1cccc(C(F)(F)F)c1,2.21,3.55,2.32
Cn1cnc(CCNC(=O)c2ccc(-c3cccc(-c4nc5cc(C(F)(F)F)ccc5[nH]4)c3)cc2)c1,4.83,4.43,5.89
N#Cc1ccc(-c2ccc(C(=O)NCC3CCN(CCN4CCC(c5ccc6c(c5OCC(N)=O)CCCC6)CC4)CC3)cc2)cc1,-0.38,-0.09,2.54
O=C(Nc1cccc(CN2CCCN(Cc3cccc(O)c3)CC2)c1)c1ccc(-c2ccccc2)cc1,-3.92,-2.77,-0.17
CCC(ON1C(N)=NC(N)=NC1(C)C)c1ccccc1 (configuration not stated),-1.61,-0.45,-3.19
COc1cccc(NC(=O)c2cc(Br)cc(N3CCN(c4ccncc4)CC3)c2)c1,2.41,2.07,2.41
